Among the data in PubChem BioAssay (EPA / NIEHS) are outcome and AC50 values, retold here.

Molecules are shown by their SMILES. The source made the active and inactive calls. How the source made its calls: active means hit-call score of the fitted dose curve at least 0.9, where 1 is the maximum; inactive means score below 0.9.

Read-out in this experiment: TIMP metallopeptidase inhibitor 2 (TIMP2), TIMP2 (gene 7077)
The experiment can be described thus: BSK_KF3CT_TIMP2: BioMAP Diversity Plus: KF3CT Assay for TIMP metallopeptidase inhibitor 2 (TIMP2) Biomarker Activity (AID 2283071). To be noted: primary human keratinocytes with fibroblasts; actives raise or lower the signal. Here is the method: BSK_KF3CT is a cell-based, multiplexed-readout assay that uses keratinocytes and foreskin fibroblasts, a human skin primary cell co-culture, with measurements taken at 24 hours after chemical dosing in a 96-well plate.BSK_KF3CT_TIMP2 is an assay component measured in the BSK_KF3CT assay. It measures TIMP-2 antibody related to regulation of gene expression using ELISA technology.Data from the assay component BSK_KF3CT_TIMP2 was analyzed into 1 assay endpoint. This assay endpoint, BSK_KF3CT_TIMP2, was analyzed with bidirectional fitting relative to DMSO as the negative control and baseline of activity. Using a type of binding reporter, gain or loss-of-signal activity can be used to understand changes in the signaling as they relate to the gene TIMP2. Furthermore, this assay endpoint can be referred to as a primary readout, because this assay has produced multiple assay endpoints where this one serves a signaling function. To generalize the intended target to other relatable targets, this assay endpoint is annotated to the protease inhibitor intended target family, where the subfamily is metalloproteinase inhibitor.
The levels of cell surface (or secreted, indicated by the prefix "s") biomarker endpoints were measured by ELISA. Overt cytotoxicity to cells in confluent adherent cultures (all systems other than the BT system) was assessed by measuring total protein levels using sulforhodamine B (SRB) staining in parallel cultures at the time of biomarker measurements, indicated as SRB endpoints. For proliferation assays for adherent cell types, individual cell types are cultured at sub-confluence and relative cell numbers quantified by SRB staining at time points optimized for each system (48 h: 3C and CASM3C systems; 72 h: BT and HDF3CGF systems; 96 h: SAg system). SRB was performed by staining cells with 0.1% SRB after fixation with 10% TCA and reading wells at 560 nm.Viability and proliferation of PBMC (T cells) was quantified by Alamar Blue reduction for the SAg and BT systems. For PBMC viability (referred to as PBMC Cytotoxicity within the assay endpoint names), cells were plated (75,000/well in a 96-well plate) and then chemical samples added for 1 h before addition of activators, SEB and TSST-1 (20 ng/mL final concentration each). Cells were incubated for 90 h. Then, Alamar Blue (20 uL/well) (Invitrogen, Cat DAL1100) was added for 6 h, and the plates were read with a fluorescence microplate reader at 546/580 nm (excitation/emission). For PBMC proliferation, cells were plated and activated as above but incubated for only 16 h prior to addition of Alamar Blue. Plates were read after 6 h.
For `C=CCCCCCCCCC(=O)O`, the outcome was inactive.
Still for that read-out and setting: then `CC(C)CCO`, with “inactive”; and `Nc1cccc(N)c1`, with “inactive”; and `CC(=O)c1ccc2c(c1)[C@H](NC(=O)c1ccc(F)cc1)[C@@H](O)C(C)(C)O2`, with “inactive”.
`Cc1ccc(S(=O)(=O)O)cc1C`: the result was inactive.
On the same count and under the same terms, then `O=C(O)c1cccc(N(Cc2cccnc2)c2ccc(OC(F)F)c(OC(F)F)c2)c1`, with “inactive”.
`CCCCC(CC)COC(=O)CCCCCCCCC(=O)OCC(CC)CCCC` (stereo not given): the result was inactive.
Turning to `O=C(NS(=O)(=O)/C=C/c1ccccc1)c1ccc(F)cc1Cl`, the AC50 was 20 µM (active).
Turning to `CCOCCO`, the outcome was inactive.
The same measure, in the same setting: to `Cc1ccc(O)cc1` belongs “inactive”; to `CCOCCOCCOCCO`, “inactive”; to `CCn1nc(Cc2ccccc2)cc1C1CCN(C[C@H]2C[C@H](N(C)[C@@H](C(=O)O)C(C)C)C[C@@H]2c2cccc(F)c2)CC1`, “inactive”.
As for `Cc1ccc(C)c(O)c1`, the result was inactive.
As to `O=C(O)c1cc(N=Nc2ccc(S(=O)(=O)Nc3ccccn3)cc2)ccc1O`, the result was inactive.
On the same count and under the same terms, then `Cc1c(-c2cccnc2)c2ccccc2n1CCCCC(=O)O`, with “inactive”.
On to `O=C(OC[C@H]1O[C@@H](OC(=O)c2cc(O)c(O)c(OC(=O)c3cc(O)c(O)c(O)c3)c2)[C@H](OC(=O)c2cc(O)c(O)c(OC(=O)c3cc(O)c(O)c(O)c3)c2)[C@@H](OC(=O)c2cc(O)c(O)c(OC(=O)c3cc(O)c(O)c(O)c3)c2)[C@@H]1OC(=O)c1cc(O)c(O)c(OC(=O)c2cc(O)c(O)c(O)c2)c1)c1cc(O)c(O)c(OC(=O)c2cc(O)c(O)c(O)c2)c1`, for which the AC50 was 2.92 µM (active).
`Cn1cnc([N+](=O)[O-])c1Sc1ncnc2nc[nH]c12`: the outcome was inactive.
Turning to `CN(C)c1ccc(N=NS(=O)(=O)O)cc1`, the result was inactive.
`Fc1ccccc1[C@@H](F)COC1CCC(Nc2ncnc3[nH]ncc23)CC1` (stereo not given in full): the result was inactive.
In the case of `COc1cccc(-c2ccc(/C=C\CN3CCCCCC3)cc2Cl)c1`, the AC50 was 33.2 µM (active).
For the compound `C=CC(=C)CCC=C(C)C`, the outcome was inactive.
On to `CCc1cc(SCc2sc(-c3ccc(C(F)(F)F)cc3)nc2CN2CCN(c3ccc(OC)cc3)CC2)ccc1OCC(=O)O`, for which the concentration at half-maximal activity (AC50) is 7.31 µM (active).
`CCN(C(=O)c1cc(C)cc(OC[C@H](C)Nc2ccncc2)c1)C(C)C`: the outcome was inactive.
On the same count and under the same terms, then `CC[C@H]1CC[C@H](NCc2cc3c(cc2OC)[C@H]2C[C@H]2C(=O)N3C)[C@H](c2ccccc2)N1`, with “inactive”.
On the same count and under the same terms, then `CNS(=O)(=O)c1cc(C(=O)N2CCC(CCN3C4CCC3CC(n3c(C)nc5ccccc53)C4)(c3cccc(F)c3)CC2)c(Cl)cc1F` (stereo not given), with “inactive”; and `O=c1n(CC2CO2)c(=O)n(CC2CO2)c(=O)n1CC1CO1` (stereo not given), with “inactive”; and `CCCCCCCCO`, with “inactive”.
Same read-out and setting: then `O=C1OC(=O)C2C3C=CC(C3)C12` (stereo not given), with “inactive”.
As for `COC(=O)c1ccccc1O`, the outcome was inactive.
Still for that read-out and setting: then `CC1(C)C(=O)N(Br)C(=O)N1Br`, with “inactive”.
The same measure, in the same setting: to `CN(C)c1ccc(Cc2ccc(N(C)C)cc2)cc1` belongs “inactive”; to `CC(C)CCCCCCOC(=O)c1ccc(C(=O)OCCCCCCC(C)C)c(C(=O)OCCCCCCC(C)C)c1`, “inactive”.
Same read-out and setting: then `C1=CCCC=CCCC=CCC1`, with “inactive”.
Turning to `O=C1CCC(N2C(=O)c3ccccc3C2=O)C(=O)N1` (stereo not given), the result was inactive.
Same read-out and setting: then `CCCCCCCCCCCCc1ccccc1`, with “inactive”.
Turning to `CCOc1cccc(-n2cc(C(=O)N3CCN(c4cc(C(=O)O)c5ccccc5c4)CC3)nc2-c2ccc(C)cc2)c1`, the concentration at half-maximal activity (AC50) is 14.7 µM (active).
Still for that read-out and setting: then `On1ccccc1=S`, with 11.6 µM (active).
Turning to `Oc1ccc2c(c1)-c1ccccc1C2`, the outcome was inactive.
Same read-out and setting: then `O=C(O)CCN(C1(C(=O)NO)CCCC1)S(=O)(=O)c1ccc(Oc2ccc(F)cc2)cc1`, with “inactive”.
Still for that read-out and setting: then `CCCCCCCCCCCCCCCO`, with “inactive”.
